The source of these data is PubChem BioAssay (NCATS).

Inconclusive results are not listed. Unmarked numbers belong to inactive results. The source made the active and inactive calls. The call rests on the fitted dose curve; in most records, active means well fitted curve in the direction sought with a large enough effect; inconclusive means small, poorly fitted or top-dose-only effect, or another doubt; inactive means no such curve, though single readings can be large; an effect the other way counts as inactive or inconclusive.

One experiment concerns MKL-2. The experiment is described as follows: qHTS assay to identify novel small-molecules to repurpose for Merkel cell carcinoma treatment (AID 1296009). Further: nearly all actives have a fitted effect of over 60% in size. The note with it: MCC and control cell lines, CellTiter-Glo viability, 72 h; series mostly up to 46 µM. The method in brief:
(§1)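 After compound transfer in DMSO, plates were kept 72 hr at 37 degree celsius. Luminescent ATP signal from CellTiter-Glo served as viability measure, normalized against DMSO and no-cell controls.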

The subject of another experiment is UISO. The description is as above. The note with it: MCC and control cell lines, CellTiter-Glo viability, 72 h; series mostly up to 46 µM. The essentials: as §1
For a further experiment, the system named is WaGa. Described as above. The note with it: MCC and control cell lines, CellTiter-Glo viability, 72 h; series mostly up to 46 µM. The essentials:
as §1

In a further experiment the test system is Es-2. Briefly: Primary qHTS to identify gynecologic anti-cancer compounds using libraries of approved drugs and bioactive compounds (AID 1345084). Further: nearly all actives have a fitted effect of over 55% in size. The note with it: Gynecologic cancer cell panel viability, ATPlite luminescence, 48 h; series mostly up to 57.5 µM. The essentials: (§2)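 Luminescence from the ATPlite ATP-monitoring reagent indicates viable cell number; lower signal means cytotoxicity. Cells received compound 16 h after seeding and were exposed for 48 h across five concentrations.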

Another experiment has as its system Hek293T. Described as above. The note with it: Gynecologic cancer cell panel viability, ATPlite luminescence, 48 h, control line for the selectivity index; series mostly up to 57.5 µM. The essentials: as §2
The next experiment has as its system JEG-3. Described as above. The note with it: Gynecologic cancer cell panel viability, ATPlite luminescence, 48 h; series mostly up to 57.5 µM. The essentials: as §2
For another experiment, the system named is PA-1. Described as above. The note with it: Gynecologic cancer cell panel viability, ATPlite luminescence, 48 h; series mostly up to 57.5 µM. The method in brief: as §2
In another experiment the test system is Tov-21-G. The experiment is described as above. The note with it: Gynecologic cancer cell panel viability, ATPlite luminescence, 48 h; series mostly up to 57.5 µM. The method in brief:
as §2

A further experiment relates to MCC-26. The experiment is described as follows: qHTS assay to identify novel small-molecules to repurpose for Merkel cell carcinoma treatment (AID 1296009). Further: nearly all actives have a fitted effect of over 60% in size. The note with it: MCC and control cell lines, CellTiter-Glo viability, 72 h; series mostly up to 46 µM. The method in brief:
as §1

Another experiment concerns MKL-1. The description is as above. The note with it: MCC and control cell lines, CellTiter-Glo viability, 72 h; series mostly up to 46 µM. The method in brief:
as §1

The next experiment concerns C33A. The experiment is described as follows: Primary qHTS to identify gynecologic anti-cancer compounds using libraries of approved drugs and bioactive compounds (AID 1345084). Further: nearly all actives have a fitted effect of over 55% in size. The note with it: Gynecologic cancer cell panel viability, ATPlite luminescence, 48 h; series mostly up to 57.5 µM. The essentials: as §2
The test system of a further experiment is CAOV3. The description is as above. The note with it: Gynecologic cancer cell panel viability, ATPlite luminescence, 48 h; series mostly up to 57.5 µM. The essentials: as §2
In another experiment the test system is CASKI. The experiment is described as above. The note with it: Gynecologic cancer cell panel viability, ATPlite luminescence, 48 h; series mostly up to 57.5 µM. The essentials: as §2
A further experiment relates to HeLa. The experiment is described as above. The note with it: Gynecologic cancer cell panel viability, ATPlite luminescence, 48 h; series mostly up to 57.5 µM. The essentials:
as §2

In a further experiment the test system is OV90. The experiment is described as above. The note with it: Gynecologic cancer cell panel viability, ATPlite luminescence, 48 h; series mostly up to 57.5 µM. The essentials: as §2
The test system of the next experiment is SKOV3. Described as above. The note with it: Gynecologic cancer cell panel viability, ATPlite luminescence, 48 h; series mostly up to 57.5 µM. The essentials: as §2
The subject of a further experiment is Tov112D. The description is as above. The note with it: Gynecologic cancer cell panel viability, ATPlite luminescence, 48 h; series mostly up to 57.5 µM. The method in brief:
as §2

Another experiment concerns NIH3T3. Briefly: qHTS assay to identify novel small-molecules to repurpose for Merkel cell carcinoma treatment (AID 1296009). Further: nearly all actives have a fitted effect of over 60% in size. The note with it: MCC and control cell lines, CellTiter-Glo viability, 72 h; series mostly up to 44.8 µM. The method in brief:
as §1
On the % scale 0 is the no-effect control and ±100 the full control effect; potency means the concentration at half of the fitted maximal effect.

Turning to `CCC(=O)N1CCN(c2ccc(-n3c(=O)ccc4cnc5ccc(-c6cnc7ccccc7c6)cc5c43)cc2C(F)(F)F)CC1`, the Potency entry in the experiment on MKL-2 and in the experiment with WaGa was “inactive” throughout. The Potency is 0.0469 µM (active) with UISO; 0.141 µM (active) in the experiment with Es-2; 0.1 µM (active) in the experiment with Hek293T; 0.126 µM (active) in the experiment on PA-1; 0.0794 µM (active) with Tov-21-G. For the same molecule, the activity change, negative = cytotoxicity with JEG-3 was -16.3% [at 11.6 µM].
With `O=C(c1ccc(F)c(F)c1Nc1ccc(I)cc1F)N1CC(O)([C@H]2CCCCN2)C1`, the Potency entry with MCC-26, in the experiment with MKL-1, with UISO and in the experiment on WaGa was “inactive” throughout.
As for `Nc1ccn([C@@H]2O[C@H](CO)[C@@H](O)[C@H]2O)c(=O)n1`, the Potency in the experiment with MKL-1 was 9.35 µM (active); in the experiment with WaGa it was 0.132 µM (active). Besides, the Potency result in the experiment with MKL-2 is “inactive”.
Turning to `CN(C)CCOc1cc(-c2cn[nH]c2)ccc1NC(=O)C1COc2ccccc2O1` (stereo not given), the Potency entry in the experiment on C33A, in the experiment with CAOV3, with CASKI, with Es-2, with HeLa and in the experiment with Hek293T was “inactive” in each case. In addition, the Potency result in the experiment on JEG-3, in the experiment with OV90, with PA-1, in the experiment with SKOV3, in the experiment with Tov-21-G and with Tov112D was “inactive” throughout.
Regarding `Cc1cccc(-c2[nH]c(C(C)(C)C)nc2-c2ccc3c(c2)OCO3)n1`, the Potency in the experiment with MKL-1 is 3.72 µM (active); in the experiment on MKL-2 it was 0.743 µM (active); with UISO, 1.32 µM (active); with WaGa it was 2.64 µM (active).
As for `CNC(=O)c1cc(Oc2ccc(NC(=O)Nc3ccc(Cl)c(C(F)(F)F)c3)c(F)c2)ccn1`, the Potency entry with MCC-26, in the experiment on CASKI, with Es-2, in the experiment with HeLa, in the experiment with Hek293T and with PA-1 was “inactive” in each case. Further, the Potency result in the experiment with SKOV3, in the experiment with Tov-21-G and in the experiment with Tov112D was “inactive” in each case. The figures for the Potency in the experiment with MKL-2, in the experiment with UISO and in the experiment on WaGa were 16.6 µM (active), 5.9 µM (active) and 18.7 µM (active), respectively.
Take `O=C(NC[C@H](O)CO)c1ccncc1Nc1ccc(I)cc1F`: the Potency result with MCC-26, with UISO and with WaGa was “inactive” each time. Besides, the Potency in the experiment with MKL-2 is 6.62 µM (active).
On to `CC[C@]1(O)C[C@H]2CN(CCC3=c4ccccc4=N[C]3[C@@](C(=O)OC)(c3cc4c(cc3OC)N(C)[C@H]3[C@@](O)(C(N)=O)[C@H](O)[C@]5(CC)C=CCN6CC[C@]43[C@@H]65)C2)C1`, for which the Potency in the experiment on MKL-1 is 0.0037 µM (active); in the experiment with MKL-2 it was 0.0469 µM (active).
For `C[C@@]1(C(=O)Nc2ccc(F)nc2)CCCN1c1nc(Nc2cc(C3CC3)[nH]n2)c2cccn2n1`, the Potency in the experiment with MCC-26 was 16.6 µM (active); in the experiment on NIH3T3, 4.61 µM (active); with UISO, 0.0833 µM (active); in the experiment on WaGa, 3.32 µM (active); with CASKI, 14.1 µM (active); with HeLa, 3.98 µM (active). Also, the Potency is 5.01 µM (active) with PA-1 and 12.6 µM (active) in the experiment with Tov-21-G. Moreover, the Potency result in the experiment with C33A, in the experiment with Es-2, with JEG-3 and in the experiment on Tov112D was “inactive” in each case.
With `O=c1[nH]nc(OCCCc2ccc(Cl)cc2)c(NCc2cccnc2)c1Br`, the Potency result with MCC-26, in the experiment with Es-2 and with HeLa was “inactive” in each case. For the same molecule, the results for the Potency with MKL-1 and in the experiment on MKL-2 were 23.5 µM (active) and 14.8 µM (active), respectively.
Regarding `CCc1cc(-c2n[nH]c(C)c2-c2ccc3c(c2)OCCO3)c(O)cc1O`, the Potency result in the experiment on MKL-2 was “inactive”.
For `Nc1ccc(-c2ccc3ncc4ccc(=O)n(-c5cccc(C(F)(F)F)c5)c4c3c2)cn1`, the Potency is 0.148 µM (active) in the experiment with MKL-1; 0.132 µM (active) in the experiment with MKL-2; 0.0332 µM (active) in the experiment with UISO; 0.372 µM (active) in the experiment with WaGa; 1 µM (active) in the experiment on CASKI; 0.316 µM (active) in the experiment on Es-2. Further, the Potency is 2.51 µM (active) in the experiment on HeLa, 0.316 µM (active) with Hek293T, 8.91 µM (active) with JEG-3 and 17.8 µM (active) in the experiment on Tov-21-G.
Take `Cc1ccc(NC(=O)Nc2cc(C(F)(F)F)ccc2F)cc1Nc1ccc2c(c1)NC(=O)C2=Cc1ccc[nH]1`: the Potency result with MKL-2 is “inactive”. Besides, the Potency with UISO was 18.7 µM (active).
Take `COc1c(C)c2c(c(O)c1CC=C(C)CCC(=O)OCCN1CCOCC1)C(=O)OC2`: the figures for the Potency in the experiment on MKL-2 and in the experiment with WaGa were 1.32 µM (active) and 2.64 µM (active), respectively.
Turning to `CCOC(=O)N1CCN([N+]([O-])=NOc2cc(ON=[N+]([O-])N3CCN(C(=O)OCC)CC3)c([N+](=O)[O-])cc2[N+](=O)[O-])CC1`, the Potency in the experiment with MKL-2 was 23.5 µM (active). In addition, in the experiment with NIH3T3, the Potency entry was “inactive”.
For `COc1c(C)c2c(c(O)c1CC=C(C)CCC(=O)O)C(=O)OC2`, the Potency is 4.69 µM (active) with MKL-1, 2.09 µM (active) with MKL-2, 9.35 µM (active) in the experiment with UISO and 3.32 µM (active) with WaGa.
In the case of `C[C@@H](N)c1ccc(C(=O)Nc2ccnc3[nH]ccc23)cc1`, the Potency entry in the experiment on MKL-1, with MKL-2, with JEG-3 and with OV90 was “inactive” each time. Also, the values for the Potency in the experiment with HeLa, in the experiment on Tov-21-G and in the experiment on Tov112D were 17.8 µM (active), 31.6 µM (active) and 25.1 µM (active), respectively.
Turning to `C=CC(=O)Nc1cccc(Sc2nc(Nc3ccc(N4CCN(C)CC4)cc3)ncc2Cl)c1`, the Potency entry in the experiment on Es-2, with JEG-3 and with OV90 was “inactive” in each case. The Potency in the experiment on Tov-21-G was 12.6 µM (active).
With `Cc1[nH]c(C=C2C(=O)Nc3ccc(S(=O)(=O)N(C)c4cccc(Cl)c4)cc32)c(C)c1C(=O)N1CCN(C)CC1`, the Potency in the experiment with MKL-2 and in the experiment on WaGa was 20.9 µM (active) each time.
